# Results: PubChem BioAssay
# Activity calls are given as the source filed them. No rule for the calls is given here.
# Molecular target: Pantothenate synthetase (Mycobacterium tuberculosis (strain ATCC 25618 / H37Rv)) (UniProt P9WIL5)
# Assay: Recombinant Mtb pantothenate synthetase (PanC) inhibitors, coupled enzyme, confirmatory (AID 375);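 also: 0% = full reaction with vehicle and 100% = no enzyme background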
# Conditions: coupled enzyme assay; at 10 µM, active compounds read high
# Pantothenate synthetase (Mycobacterium tuberculosis (strain ATCC 25618 / H37Rv)), sequence (P9WIL5 whole entry, looked up): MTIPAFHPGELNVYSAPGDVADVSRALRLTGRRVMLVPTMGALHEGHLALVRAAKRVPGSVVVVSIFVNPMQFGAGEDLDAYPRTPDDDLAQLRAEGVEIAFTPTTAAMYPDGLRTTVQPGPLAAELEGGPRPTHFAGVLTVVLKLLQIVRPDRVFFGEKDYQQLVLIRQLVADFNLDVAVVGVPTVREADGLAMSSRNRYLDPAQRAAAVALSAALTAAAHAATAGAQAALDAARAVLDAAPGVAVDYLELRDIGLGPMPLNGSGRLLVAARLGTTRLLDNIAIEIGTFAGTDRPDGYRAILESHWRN
row,Structure (SMILES),inhibition
1,O=C(c1cccc(C(=O)N2CCN(c3ccc(F)cc3)CC2)c1)N1CCN(c2ccc(F)cc2)CC1,10% (inactive)
2,CCOC(=O)N1CCN(C(=O)CN(Cc2ccccc2)S(=O)(=O)c2ccc(OC)c(C)c2)CC1,5% (inactive)
3,O=C(Nc1ccc2c(c1)OCO2)N1CCN(c2ncccn2)CC1,0% (inactive)
4,CCOC(=O)c1ccc(NC(=O)CCc2c(C)nc3ncnn3c2C)cc1,1% (inactive)
5,CN(C)Cc1c(O)ccc2oc(Cc3ccccc3)cc12,8% (inactive)
6,Cc1ccc(S(=O)(=O)NCCNC(=O)C2CCCNC2=O)cc1 (stereo unspecified),6% (inactive)
